# Assay results published in the supplement of paper PMC7411054.
# Structures can show the parent of a compound that is named as a salt.
# Legend:
# Conditions in all cases: treatment time: 24 h
# [1] = system: A549-GM130-SQSTM1; experiment: lowest phenotypically active concentration; higher = less potent
# Method in brief: (§1)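 The reporter lines, fifteen in total and built by gene editing in A549, HepG2 and WPMY1 cells, used BFP for segmentation alongside GFP and RFP/FusionRed markers. Each was treated at 0.3, 1, 3 or 9 µM for 24 h in four wells and then imaged live, with live-cell features normalised to solvent control wells. Deviation meant ≥3 of 4 wells beyond the 95th percentile of control Euclidean distances; reproducibility meant a median replicate Pearson correlation above the 95th percentile of non-replicates. Only conditions meeting both were scored as phenotypically active.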
# [2] = system: A549-ACTB-RAB5A; experiment: phenotypically active (imaging signature differs from DMSO and reproducible) at any of 0.3-9 uM (binary (1 = active, 0 = inactive)); higher = active
# Method in brief: as §1
# [3] = system: A549-CANX-COX4; experiment: as above
# Method in brief: as §1
# [4] = system: A549-GM130-SQSTM1; experiment: as above
# Method in brief: as §1
# [5] = system: A549-TP53BP1-CLTA; experiment: as above
# Method in brief: as §1
# [6] = system: A549-TUBA1B-RELA; experiment: as above
# Method in brief: as §1
# [7] = system: HepG2-ACTB-RAB5A; experiment: as above
# Method in brief: as §1
# [8] = system: HepG2-CANX-COX4; experiment: as above
# Method in brief: as §1
# [9] = system: HepG2-GM130-SQSTM1; experiment: as above
# Method in brief: as §1
# [10] = system: HepG2-TP53BP1-CLTA; experiment: as above
# Method in brief: as §1
# [11] = system: HepG2-TUBA1B-RELA; experiment: as above
# Method in brief: as §1
# [12] = system: WPMY1-ACTB-RAB5A; experiment: as above
# Method in brief: as §1
# [13] = system: WPMY1-CANX-COX4; experiment: as above
# Method in brief: as §1
# [14] = system: WPMY1-GM130-SQSTM1; experiment: as above
# Method in brief: as §1
# [15] = system: WPMY1-TP53BP1-CLTA; experiment: as above
# Method in brief: as §1
# [16] = system: WPMY1-TUBA1B-RELA; experiment: as above
# Method in brief: as §1
# [17] = system: WPMY1-GM130-SQSTM1; experiment: lowest phenotypically active concentration; higher = less potent
# Method in brief: as §1
# [18] = system: WPMY1-TP53BP1-CLTA; experiment: as above
# Method in brief: as §1
# [19] = system: HepG2-GM130-SQSTM1; experiment: as above
# Method in brief: as §1
structure (smiles),measurement,setting,value
CC[C@@H](CO)NC(=O)[C@@H]1C=C2c3cccc4c3c(cn4C)C[C@H]2N(C)C1 [methysergide],lowest phenotypically active concentration,[1],9 µM
same,phenotypically active,[2],0 (inactive)
same,phenotypically active,[3],0 (inactive)
same,phenotypically active,[4],1 (active)
same,phenotypically active,[5],0 (inactive)
same,phenotypically active,[6],0 (inactive)
same,phenotypically active,[7],0 (inactive)
same,phenotypically active,[8],0 (inactive)
same,phenotypically active,[9],0 (inactive)
same,phenotypically active,[10],0 (inactive)
same,phenotypically active,[11],0 (inactive)
same,phenotypically active,[12],0 (inactive)
same,phenotypically active,[13],0 (inactive)
same,phenotypically active,[14],0 (inactive)
same,phenotypically active,[15],0 (inactive)
same,phenotypically active,[16],0 (inactive)
C[C@H]1C(=O)O[C@@H]2CCN3CC=C(COC(=O)[C@](C)(O)[C@]1(C)O)[C@H]23 [Monocrotaline],phenotypically active,[2],0 (inactive)
same,phenotypically active,[3],0 (inactive)
same,phenotypically active,[4],0 (inactive)
same,phenotypically active,[5],0 (inactive)
same,phenotypically active,[6],1 (active)
same,phenotypically active,[7],0 (inactive)
same,phenotypically active,[8],0 (inactive)
same,phenotypically active,[9],0 (inactive)
same,phenotypically active,[10],0 (inactive)
same,phenotypically active,[11],0 (inactive)
same,phenotypically active,[12],0 (inactive)
same,phenotypically active,[13],0 (inactive)
same,phenotypically active,[14],0 (inactive)
same,phenotypically active,[15],0 (inactive)
same,phenotypically active,[16],0 (inactive)
CCCN1C[C@H](CSC)C[C@@H]2c3cccc4[nH]cc(c34)C[C@H]21 [pergolide],lowest phenotypically active concentration,[17],9 µM
same,phenotypically active,[2],0 (inactive)
same,phenotypically active,[3],0 (inactive)
same,phenotypically active,[4],0 (inactive)
same,phenotypically active,[5],0 (inactive)
same,phenotypically active,[6],0 (inactive)
same,phenotypically active,[7],0 (inactive)
same,phenotypically active,[8],0 (inactive)
same,phenotypically active,[9],0 (inactive)
same,phenotypically active,[10],0 (inactive)
same,phenotypically active,[11],0 (inactive)
same,phenotypically active,[12],0 (inactive)
same,phenotypically active,[13],0 (inactive)
same,phenotypically active,[14],1 (active)
same,phenotypically active,[15],0 (inactive)
same,phenotypically active,[16],0 (inactive)
CC(C)c1cccc(C(C)C)c1O [propofol],lowest phenotypically active concentration,[17],3 µM
same,phenotypically active,[2],0 (inactive)
same,phenotypically active,[3],0 (inactive)
same,phenotypically active,[4],0 (inactive)
same,phenotypically active,[5],0 (inactive)
same,phenotypically active,[6],0 (inactive)
same,phenotypically active,[7],0 (inactive)
same,phenotypically active,[8],0 (inactive)
same,phenotypically active,[9],0 (inactive)
same,phenotypically active,[10],0 (inactive)
same,phenotypically active,[11],0 (inactive)
same,phenotypically active,[12],0 (inactive)
same,phenotypically active,[13],0 (inactive)
same,phenotypically active,[14],1 (active)
same,phenotypically active,[15],0 (inactive)
same,phenotypically active,[16],0 (inactive)
CCC(=O)C(CC(C)N(C)C)(c1ccccc1)c1ccccc1 (stereo not given) [methadone],phenotypically active,[2],0 (inactive)
same,phenotypically active,[3],0 (inactive)
same,phenotypically active,[4],0 (inactive)
same,phenotypically active,[6],0 (inactive)
same,phenotypically active,[7],0 (inactive)
same,phenotypically active,[8],0 (inactive)
same,phenotypically active,[9],0 (inactive)
same,phenotypically active,[11],0 (inactive)
same,phenotypically active,[12],0 (inactive)
same,phenotypically active,[13],0 (inactive)
same,phenotypically active,[14],0 (inactive)
same,phenotypically active,[16],0 (inactive)
C=C1C/C(=C\C)C(=O)O[C@@H]2CCN3CC=C(COC(=O)[C@]1(C)O)[C@H]23 [Seneciphylline],phenotypically active,[2],0 (inactive)
same,phenotypically active,[3],0 (inactive)
same,phenotypically active,[4],0 (inactive)
same,phenotypically active,[5],0 (inactive)
same,phenotypically active,[6],0 (inactive)
same,phenotypically active,[7],0 (inactive)
same,phenotypically active,[8],0 (inactive)
same,phenotypically active,[9],0 (inactive)
same,phenotypically active,[10],1 (active)
same,phenotypically active,[11],0 (inactive)
same,phenotypically active,[12],0 (inactive)
same,phenotypically active,[13],0 (inactive)
same,phenotypically active,[14],0 (inactive)
same,phenotypically active,[15],0 (inactive)
same,phenotypically active,[16],0 (inactive)
CC[C@H]1CN2CCC1C[C@H]2[C@H](O)c1ccnc2ccc(OC)cc12 (stereo not given in full) [Hydroquinine hydrobromide hydrate],lowest phenotypically active concentration,[18],9 µM
same,phenotypically active,[3],0 (inactive)
same,phenotypically active,[5],0 (inactive)
same,phenotypically active,[7],0 (inactive)
same,phenotypically active,[8],0 (inactive)
same,phenotypically active,[9],0 (inactive)
same,phenotypically active,[10],0 (inactive)
same,phenotypically active,[11],0 (inactive)
same,phenotypically active,[12],0 (inactive)
same,phenotypically active,[13],0 (inactive)
same,phenotypically active,[14],0 (inactive)
same,phenotypically active,[15],1 (active)
same,phenotypically active,[16],0 (inactive)
C[C@@H]1NCCc2cc(O)c(O)cc21 [Salsolinol hydrobromide],lowest phenotypically active concentration,[17],9 µM
same,phenotypically active,[2],0 (inactive)
same,phenotypically active,[3],0 (inactive)
same,phenotypically active,[4],0 (inactive)
same,phenotypically active,[5],0 (inactive)
same,phenotypically active,[6],0 (inactive)
same,phenotypically active,[7],0 (inactive)
same,phenotypically active,[8],0 (inactive)
same,phenotypically active,[9],0 (inactive)
same,phenotypically active,[10],0 (inactive)
same,phenotypically active,[11],0 (inactive)
same,phenotypically active,[12],0 (inactive)
same,phenotypically active,[13],0 (inactive)
same,phenotypically active,[14],1 (active)
same,phenotypically active,[15],0 (inactive)
same,phenotypically active,[16],0 (inactive)
Cc1sc2c(c1C)C(c1ccc(Cl)cc1)=N[C@H](CC(=O)OC(C)(C)C)c1nnc(C)n1-2,lowest phenotypically active concentration,[19],9 µM
same,lowest phenotypically active concentration,[17],9 µM
same,phenotypically active,[2],0 (inactive)
same,phenotypically active,[3],0 (inactive)
same,phenotypically active,[4],0 (inactive)
same,phenotypically active,[5],0 (inactive)
same,phenotypically active,[6],0 (inactive)
same,phenotypically active,[7],1 (active)
same,phenotypically active,[8],1 (active)
same,phenotypically active,[9],1 (active)
same,phenotypically active,[10],0 (inactive)
same,phenotypically active,[11],0 (inactive)
same,phenotypically active,[12],0 (inactive)
same,phenotypically active,[13],0 (inactive)
same,phenotypically active,[14],1 (active)
same,phenotypically active,[15],0 (inactive)
same,phenotypically active,[16],1 (active)
"Cc1c(C(=O)c2cccc3ccccc23)c2cccc3c2n1[C@H](CN1CCOCC1)CO3 [WIN 55,212-2 mesylate]",lowest phenotypically active concentration,[1],9 µM
same,lowest phenotypically active concentration,[19],9 µM
same,lowest phenotypically active concentration,[17],9 µM
same,lowest phenotypically active concentration,[18],9 µM
same,phenotypically active,[2],0 (inactive)
same,phenotypically active,[3],0 (inactive)
same,phenotypically active,[4],1 (active)
same,phenotypically active,[5],0 (inactive)
same,phenotypically active,[6],0 (inactive)
same,phenotypically active,[7],0 (inactive)
same,phenotypically active,[8],0 (inactive)
same,phenotypically active,[9],1 (active)
same,phenotypically active,[10],0 (inactive)
same,phenotypically active,[11],0 (inactive)
same,phenotypically active,[12],1 (active)
same,phenotypically active,[13],1 (active)
same,phenotypically active,[14],1 (active)
same,phenotypically active,[15],1 (active)
same,phenotypically active,[16],0 (inactive)
